# Source: PubChem BioAssay AID651739 (Broad Institute, 2012)
# In all, about 5,600 compounds went through this assay and about 4,100 (73%) were called active. Another 4% or so got no clear call; they are omitted. So high a share suggests a set chosen from earlier hits. Only a sample is shown. Values without a mark were called inactive.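 Rule for the calls: active = mean replicate inhibition above about 95% and at least 55% of replicates individually reaching it (limit read from the data); inconclusive = only one of the two criteria is met; inactive = neither criterion is met.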
# Experiment: blockers of Trypanosoma cruzi growth in host cells – cell-based, NIH3T3 host, beta-gal parasite, luminescence, cherry-pick, confirmation (AID 651739)
# Details: T. cruzi beta-gal in NIH3T3, GalScreen luminescence, 90 h; at 8.35 µM; stronger effect = higher value
row,Compound,inhibition
1,O=C(Cc1ccccn1)N1CCCCN2[C@@H](CO)[C@@H](c3ccc(C#Cc4ccccc4)cc3)[C@@H]2C1,112% (active)
2,C/C=C/c1ccc([C@H]2[C@H](CO)N3CCCCN(C(=O)Cc4ccncc4)C[C@@H]23)cc1,99.2% (active)
3,COc1ccc(-c2ccc([C@H]3[C@H](CO)N4CCCCN(C(=O)Cc5ccncc5)C[C@@H]34)cc2)cc1,89.1%
4,COc1ccc(C#Cc2ccc([C@H]3[C@H](CO)N4CCCCN(C(=O)Cc5ccccc5)C[C@@H]34)cc2)cc1,95.6% (active)
5,O=C(Cc1cccnc1)N1CCCCN2[C@@H](CO)[C@H](c3ccc(C#CC4CCCC4)cc3)[C@@H]2C1,103% (active)
